# Measured values as given in ChEMBL document CHEMBL4513216, “Probing the Open Global Health Chemical Diversity Library for Multistage-Active Starting Points for Next-Generation Antimalarials” (ACS Infect Dis, 2020).
# In all, about 69,000 compounds went through this assay and about 8,600 (12%) showed an effect of 50% or more. This excerpt belongs to a sample that is enriched for strong results.
# Test system: Plasmodium berghei
# Assay: Screen against P. berghei liver stage (PbLuc), transformed with Luciferase, at 10uM
# Type: functional, HepG2
# Conditions: tested at 10 uM
row,SMILES,INHIBITION
1,NCCC(=O)NCC1(O)CCCN(c2ccnc3cccnc23)C1 (centres undefined),29.4%
2,CCSc1cc(C(=O)NC2CCN(C(=O)c3ccccc3)CC2)ccn1,33.4%
3,Cn1ccnc1CN1CCCC(CO)(CCc2ccccc2)C1 (centres undefined),16.6%
4,Cc1cc(C)n(C2CCN(c3ncnc4c3CCC4)C2)n1 (centres undefined),36.1%
5,CCNc1ncc(-c2cc(-c3ccn(C)c3)nc(N)c2C#N)cn1,36%
6,CCN1CCCC(c2cc(Nc3cnccn3)nc(C)n2)C1 (centres undefined),-2.11%
7,Cc1nc2[nH]cnc(Nc3cc(C)n(C)n3)c-2n1,-6.42%
8,COC1CCN(C(=O)Nc2cc(C(F)(F)F)c[nH]c2=O)CC1,-111%
9,C[C@H](O)CNc1cc(-c2ccncc2)ncn1,54.5%
10,CN(C(=O)COc1ccc(-c2noc(C3CCCO3)n2)cc1)C1CC1 (centres undefined),-27.3%
11,CCc1ccc(CN2CCN(c3cccc(OC)c3)C(=O)C2)nc1,-8.99%
12,O=C([C@@H]1COC[C@H]2CN(C3CCOCC3)C[C@H]21)N1CCCCO1,-3.1%
13,O=C1[C@H]2CN(CC3CCOCC3)C[C@H]2CN1Cc1cccc(F)c1,-53.6%
14,CCc1ccc(C(=O)N2CCCC3(CCCC(=O)N3C)C2)cc1 (centres undefined),30.9%
15,CN(C)C(=O)CO[C@H]1CN(Cc2cccc(F)c2)[C@@H]2CCCO[C@H]12,43.1%
16,CCN(CC(=O)NC(C)(C)C)Cc1cccc2c1OCCO2,23.3%
17,COCCOc1ccc(F)cc1NCc1nc2ccccc2n1C,-3.12%
18,Cc1ccc2cccc(Oc3nc(C)c(C(=O)O)s3)c2n1,12.7%
19,CS(=O)(=O)N1CC[C@H]2OCC[C@@]2(C(=O)NCc2ccccn2)C1,39.4%
20,O=C(NCCCNC(=O)c1cccc(O)c1)Nc1ccc(F)cc1F,-4.74%
21,COc1ccc(C2SCC(=O)Nc3ccsc32)cc1 (centres undefined),67.9%
22,CCc1n[nH]c(C(=O)N2CCCC3(CN(C)C(=O)O3)C2)c1C (centres undefined),45.2%

row,SMILES,INHIBITION
1,CSc1[nH]c(=O)c(C(=O)N2CCCC2c2cccs2)cc1C#N (centres undefined),53.3%
2,CCc1ncc2c(n1)CN(C(=O)COC)C2,-7.35%
3,COc1cccc2c1OCC(NC(=O)NCc1cccs1)C2 (centres undefined),20.5%
4,CSCc1noc(-c2ccc(C)c(N3CCNC3=O)c2)n1,9.52%
5,Cn1cc(C[C@H]2[C@H](O)CCN2CC2CCOCC2)cn1,6.6%
6,O=C1CCN(C(=O)CCc2ccc(Cl)cc2Cl)CCN1,4.97%
7,COc1ccc(C2=CCN(C(=O)CN(CC(N)=O)C(C)C)CC2)cc1,83.2%
8,O=C(O)[C@H]1C[C@H](C(=O)NCc2ccncc2)CN(CCC(F)(F)F)C1,-78.5%
9,Cc1noc(C)c1S(=O)(=O)NC(=O)COc1ccc2c(c1)CCC2,45.3%
10,Cc1csc(N2CCCN(C(=O)CCN3CCCC3=O)CC2)n1,-21.8%
11,Cc1noc(-c2ccc(N3CCC(C(=O)N4CCCC4)CC3)nc2)n1,76.7%
12,CN1CC2(CCNCC2)COc2ccccc2S1(=O)=O,-15.7%
13,Cc1cc(C)nc(CN(C)c2nc(C3CCCC3)nc3c2cnn3C)c1,0.87%
14,CCS(=O)(=O)NCCCn1ncc2c(C)cccc21,4.35%
15,O=C(Nc1ccccc1)[C@H]1C[C@H]2CN(Cc3cccnc3)C[C@@H]1O2,59%
16,COc1ccc(CN2CCO[C@H]3CN(C(=O)C4CC4)CC[C@H]3C2=O)cc1,-47%
17,Cn1cccc1CNC(=O)CCCc1nnc2ccccn12,-23.7%
18,COCCNC(=O)Cn1c(-c2cccc(F)c2)nc(C)c(CCO)c1=O,7.22%
19,COCC(=O)N1CC[C@H]2C[C@H](c3nc(C)no3)O[C@@H]2C1,-41.2%
20,CC(=O)N1N=C(c2ccccc2)OC1C(=O)N(C)Cc1ccccc1 (centres undefined),24.3%
21,CCc1nc(CC)n(CC(=O)NCc2cccc(C)c2)n1,13%
22,CC(=O)NCC(=O)NCC1(O)CCN(c2cnccn2)C1 (centres undefined),42.25%

row,SMILES,INHIBITION
1,CC(C)Cc1noc(CN2CCN(C(=O)c3cccc(F)c3)CC2)n1,-29.9%
2,Cn1cccc1C(=O)N1C[C@H]2CN(Cc3cccs3)C[C@H]2C1,14.9%
3,Cc1ccnc(NC(=O)c2ccc(-n3ncc(C#N)c3N)cc2)c1,68.8%
4,NC(=O)c1c[nH]nc1NCc1ccc2c(c1)OCO2,4.35%
5,CCCc1ccc(S(=O)(=O)Nc2ccc(=O)n(C)c2)cc1,81.1%
6,Cc1cc(NC(=O)c2ccccc2Br)n(C)n1,53.2%
7,Cc1ccc(N2CCCN(C(=O)C3CCCO3)CC2)nn1 (centres undefined),-72.5%
8,O=C(Nc1ccccc1F)C1=NN(c2ccccc2)C(=O)CN1,-73.1%
9,Cc1cccc(C2(C(=O)NS(=O)(=O)c3cnn(C)c3)CCCC2)c1,53.5%
10,COCC(c1cccc(C(F)(F)F)c1)N(C)C(=O)c1ccco1 (centres undefined),48.45%
11,CN(C(=O)CSc1ncc[nH]1)C1CC1,53.9%
12,CC(O)CN1CCN(C(=O)CN(C)c2ccc(C#N)cn2)CC1 (centres undefined),18.4%
13,COc1c(C2CCCN2CC(=O)N(C)Cc2ccco2)c(C)nn1C (centres undefined),89.4%
14,Cn1cc(CN2CCCC(CCc3ccc(F)cc3)C2)cn1 (centres undefined),59.2%
15,CC(C)CCN1C[C@@H]2C[C@H](C(=O)Nc3cccnc3)[C@H](C1)O2,41.6%
16,Cc1cnn(CC2CCCN2C(=O)Cc2c(C)nc(C)[nH]c2=O)c1 (centres undefined),31.8%
17,COCC(=O)NCc1cccc(OCCN(C)C2CCOCC2)c1,88.1%
18,COC(=O)c1ncccc1N1CCCCC1,89.1%
19,CN1CCO[C@@H]2CN(C(=O)NCc3ccccc3)CC[C@@H]2C1,16.8%
20,Cc1noc(C)c1CCC(=O)NCCc1cccs1,-1.99%
21,O=C(NCC1CC1)[C@@H]1CCO[C@@H]2CCN(Cc3ccsc3)C[C@H]21,-9.71%
22,O=C(N1CCCO1)[C@@]12CCO[C@@H]1CCN(Cc1ccsc1)C2,14.5%

row,SMILES,INHIBITION
1,CO[C@@H]1CCN(S(=O)(=O)c2cccnc2)[C@@H]2CN(CC3CC3)C[C@@H]21,53.2%
2,c1cc(C2CCN(C3CCCCC3)C2)n[nH]1 (centres undefined),18.535%
3,Cc1ccc(CN2CCN(CC(=O)Nc3ccc4nsnc4c3)CC2)o1,46.1%
4,CC(NC(=O)N1CCCC1)c1ccc(S(N)(=O)=O)cc1 (centres undefined),33.7%
5,CSc1nccn1-c1ccc(C(=O)NCC2CC2)cc1,36.1%
6,CCS(=O)(=O)N1Cc2ccnn2CC(c2nc(C)no2)C1 (centres undefined),-5.63%
7,c1ccc(-c2nn3c(CN4CCOCC4)nnc3s2)nc1,25.9%
8,CN(C(=O)CCC(F)(F)F)c1cccc2ncccc12,71.4%
9,OCCn1nccc1C1CCN(Cc2nc(C3CC3)no2)CC1,33.7%
10,COc1ccc(CN2CC3(CCNCC3)CCC2=O)c(F)c1F,22.9%
11,Cc1cc(C)nc(N2CCOC(C)(C(=O)N(C)C)C2)n1 (centres undefined),-11.4%
12,C=c1ncsc1=C1NN=C(C2CCCN2C(=O)CCn2cccn2)O1 (centres undefined),16.575%
13,Cc1nn(CCN2CCSCC2)cc1CNCc1ccccn1,23.5%
14,CCc1cc(NCCNC(C)=O)nc(N2CCCC2)n1,48.2%
15,O=S(=O)(C1CC1)N1CCC[C@]2(C[C@@H](Oc3ccccn3)CO2)C1,-49.7%
16,CC(C)Cc1cn(C2CCN(C(C)CC3CC3)CC2)nn1 (centres undefined),-129%
17,CN(c1ncnc2sccc12)C1CCCN(c2cccnn2)C1 (centres undefined),7.18%
18,COc1nccnc1-c1cc(NC2CCNCC2)nc2[nH]ccc12,-2.69%
19,Cc1nc(C)c(C(=O)NCCOc2ccc(C(F)(F)F)cn2)o1,64.4%
20,NCC1CCC(C(NC(=O)c2ccccc2)c2ccccn2)CC1 (centres undefined),48.8%
21,CC(NC(=O)NCCN1CCCC1)c1nncn1C (centres undefined),56.4%
22,Cc1n[nH]c(C2CN(CC(=O)NCCc3ccccc3C)CCO2)n1 (centres undefined),43.1%

row,SMILES,INHIBITION
1,Cc1ccc(C(=O)N2CCCCC2c2[nH]ncc2S(C)(=O)=O)s1 (centres undefined),36.7%
2,Cc1ccc(C(NC(=O)Cc2nc3ncccn3n2)C2CC2)cc1 (centres undefined),53.4%
3,CCN(C(=O)c1ccc(-n2ncc(C#N)c2N)cc1)C1CCCC1,25.1%
4,Cc1ccc(O[C@@H]2C[C@H]3CN(C(=O)c4cccnc4)CCN3C2)cc1,-2.25%
5,CC(C)n1cc(S(=O)(=O)N2CCCCCC2)cn1,33.3%
6,Nc1nccc(N2CCC(c3cc(Cc4ccccc4)n[nH]3)CC2)n1,78.8%
7,CCC(=O)Nc1cccc(C(=O)NCCC2=CSC3=NCCCN23)c1,50.3%
8,Cc1cnc(N2C[C@H]3C[C@H](C(=O)N4CCN(C)CC4)N(C)[C@H]3C2)nc1,-18.2%
9,Cc1cccc(CN2CCC3(CCC(CC(=O)N(C)C)CC3)CC2)n1,23.1%
10,Cc1cnn(C2CCCN(C(=O)c3ccc(Cn4ccnc4)cc3)C2)c1 (centres undefined),16.9%
11,CCN1CCOCC2(CCCN(C(=O)c3conc3C)C2)C1 (centres undefined),12.4%
12,O=S(=O)(Cc1ccc(Br)cc1)NCCO,28.5%
13,O=C1CC(c2ccccc2)C2(CCN(Cc3ccncc3)CC2)N1 (centres undefined),8.64%
14,Cc1cc(C)n(-c2cncc(NCCNC(=O)C(C)(C)C)n2)n1,34.9%
15,Cc1csc(C2(NCc3ccc(OCC(F)F)cc3)CCCC2)n1,14.5%
16,NC1CCC(NC(=O)c2ccc3nc(-c4ccc(F)cc4)cn3c2)CC1 (centres undefined),24.7%
17,O=C(NCCN1CCNC1=O)c1cc(-c2ccc(O)cc2)n[nH]1,10.7%
18,CN1CCc2c(C#N)c(NCCCO)n3cnnc3c2C1,32.5%
19,CO[C@H]1CC[C@H]2[C@H]1OCCN2Cc1ccc(F)cc1,-40.9%
20,O=C(CC1CCCC1)N1C[C@@H]2CN(Cc3ccoc3)CCO[C@@H]2C1,34.6%
21,Cc1noc(O)c1Cc1ccc2ccccc2c1,-26.2%
